This is part of a sample that, as a whole, favours compounds with a hit. Of some 83,000 tested, about 20% had one in any assay.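 Compound tested at a single concentration for 48 hours in 96-well plates; a percent growth value below 10 was scored as active.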 Calls of active or inactive are those of the source.
The compounds below were run on SR leukemia (assay: NCI-60 one-dose screen, 48 h (100 = growth as untreated, 0 = no growth, -100 = all killed)). Settings: 10 µM unless noted.
Protocol: Growth inhibition of the SR human tumor cell line is measured as a screen for anti-cancer activity. Cells are grown in 96 well plates and exposed to the test compound for 48 hours. Compounds are tested at a single concentration, which is 10^-5 M for most compounds. The reported endpoint is percent growth (GI% or GIPRCNT), where numbers from 0 - 100% represent growth inhibition, and numbers from -100% - 0 represent cell death. For example, a value of 40 represents 60% growth inhibition. A value of 0 means no net growth occurred over the course of the experiment. A value of -40 indicates 40% of cells at the beginning of the experiment died by the end of the experiment. A value of -100 means all cells are dead at the end of the experiment.
NCI-60 Human Tumor Cell Lines Screen was performed using the standard one-dose NCI protocol, which is described in more detail at https://dtp.cancer.gov/discovery_development/nci-60/default.htm.
Compounds with GIPRCNT values below 10 were considered active. Activity score was based on GIPRCNT using the following formula: […]
Score is 0 for GIPRCNT values of 100 or above, 50 for GIPRCNT values of 0, and 100 for GIPRCNT values of -100.

SMILES	growth
Nc1c(C(=O)Nc2ccccc2F)sc2nc3c(cc12)CCCC3	13.3% (inactive)
N=C(N)c1ccc(-c2ccc(-c3ccc(Cl)c(Cl)c3)s2)nc1	3.84% (active)
CCN1C(=O)N(CC)C2C1NN=c1s/c(=C\c3ccccc3F)c(=O)n12 (stereo not given)	8.64% (active)
CCOC(=O)C#Cc1c(C(=O)OCC)nnn1Cc1ccc([N+](=O)[O-])cc1	-10.7% (active)
O=C(/C=C/c1cccs1)Nc1ncc(Cc2ccccc2F)s1	26.1% (inactive)
O=C(Nc1cccc2ccccc12)NC1CC1	109% (inactive)
CN1C(=O)/C(=C\c2nc([P+](c3ccccc3)(c3ccccc3)c3ccccc3)c(N3CCOCC3)o2)SC1=S	13.3% (inactive)
N#CC1=C(N)Oc2c(sc3c(Br)cccc23)C1c1ccc(Cl)cc1 (stereo not given)	4.58% (active)
CCOC(=O)C1=C(N)Oc2c(sc3c(F)cccc23)C1c1ccc(O)cc1 (stereo not given)	15.3% (inactive)
COC1/C=C/OC2(C)Oc3c(C)c(O)c4c(O)c(c(/C=N/Nc5ccc([N+](=O)[O-])cc5[N+](=O)[O-])c(O)c4c3C2=O)NC(=O)C(C)=C/C=C/C(C)C(O)C(C)C(O)C(C)C(OC(C)=O)C1C (stereo not given)	7.02% (active)
Cn1c(=O)cc2c3c(c(NCCCO)ccc31)C(=O)c1ccccc1-2	13.4% (inactive)
N#CC1=C(N)Oc2c(ccc3ccccc23)C1c1ccccc1 (stereo not given)	15.2% (inactive)
COc1ccc(/C=C(\C#N)n2nnc3cc(F)c(F)cc32)cc1	12.9% (inactive)
COC(=O)c1c2c(c(C)[n+]([O-])c1C)C(=O)C(NCc1cccc(OC)c1)=CC2=O	17.6% (inactive)
O=C(OC(CO)C(=O)NC12CC3CC(CC(C3)C1)C2)c1ccc(Cl)cc1 (stereo not given)	84.7% (inactive)
COc1c(B(O)O)cccc1-c1cc(C)c2c(ccc3[nH]ncc32)n1	27.5% (inactive)
N#Cc1nc(-c2ccc(F)cc2)oc1S(=O)(=O)N1CCCCC1	1.55% (active)
C=C(C)[C@@H]1CCC[C@]2(COS(=O)(=O)c3ccc(C)cc3)CC[C@]3(C)[C@@H](CC[C@@H]4[C@@]5(C)CCCNC(C)(C)[C@@H]5CC[C@]43C)[C@@H]12	-46.1% (active)
CN(C)CC(C)(C)C(=O)/C=C/c1ccccc1	-16.5% [25 µM] (active)
COc1ccc(CNc2c3ccccc3nc3ccccc23)cc1	6.96% (active)

SMILES	growth
CN(C)CC1CCC(CN(C)C)C1=O (stereo not given)	59.7% (inactive)
COc1ccc(-c2nn(-c3cccc(Cl)c3)cc2-c2cc(-c3ccc(Br)cc3)nc(N)n2)cc1	82% (inactive)
CS(=O)(=O)c1ccc(-c2cnn3ccc(-c4cccc(S(=O)(=O)C5CC5)c4)nc23)cc1	49.3% (inactive)
COc1cc(NS(=O)(=O)c2ccc(-c3cnc(C4CC4)o3)cc2)ccc1F	19.6% (inactive)
Cc1ccc(NC(=O)c2sc3nc(C)c(Br)c(C)c3c2N)cc1	81.6% (inactive)
CC(C)(Sc1cc(C(C)(C)C)c(O)c(C(C)(C)C)c1)Sc1cc(C(C)(C)C)c(OC(=O)CCCC(=O)O)c(C(C)(C)C)c1	28.1% (inactive)
COc1ccc(CN2c3ccccc3Sc3ccccc32)cc1F	16.9% (inactive)
CN1CCN(c2cc(Nc3cc(C4CC4)[nH]n3)nc(Nc3ccc(CC(=O)NCc4cccc(F)c4)cc3)n2)CC1	30.3% (inactive)
O=C(N/N=C/c1c(Cl)cccc1Cl)c1cccnc1Nc1cccc(C(F)(F)F)c1	54.5% (inactive)
Clc1ccc2c(c1)C(c1c[nH]c3ccccc13)(c1c[nH]c3ccccc13)CCO2	63.8% (inactive)
C#COc1cccc(Nc2c(C#N)cnc3ncc(NC(=O)CCl)cc23)c1	10.2% [6.25 µM] (inactive)
OCCn1cc(-c2nc(-c3c[nH]c4ncccc34)cs2)c2cc(F)ccc21	22% (inactive)
COc1cc2c(c(OC)c1OC)CCC(c1cccc(NC(=O)c3ccc(Br)cc3)c1)O2 (stereo not given)	35% (inactive)
CS(=O)(=O)Nc1cncc(-c2ccc3ncnc(Nc4cncc(Cl)c4)c3c2)c1	87.9% (inactive)
C1CN(SSN2CCOCC2)CCO1	13.3% [100 µM] (inactive)
O=C(NCCNc1nccc(Nc2ccc(S(=O)(=O)Nc3ccccn3)cc2)n1)c1cccc([N+](=O)[O-])c1	84.7% (inactive)
COc1cc2ncnc(Nc3ccc(S(=O)(=O)Nc4cc(C)on4)cc3)c2cc1OCCCN1CCN(c2ccc(F)cc2)CC1	107% (inactive)
O=C1c2c(c3c4ccccc4[nH]c3c3ccc4ccccc4c23)C(=O)N1CCN1CCOCC1	13.1% (inactive)
NC(=O)c1cc(I)ccc1NC(=O)/C=C/c1ccccc1	1.87% (active)
Cc1ccc2c(n1)C(=O)C(Br)=C(C1CCCC1)C2=O	31.1% (inactive)

From PubChem BioAssay (NCI)
